# Data reported in PubChem BioAssay AID493035 (The Scripps Research Institute Molecular Screening Center, 2011).
# Out of some 2,000 compounds screened, about 45 (2%) were called active.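 Rule for the calls: active = inhibition above the mean of all tested compounds plus 3 SD (cut at about 49% in these data); inactive = the rest.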 Shown is part of a subset that was picked to be rich in actives.
# Biological target: Perilipin-5 (Homo sapiens) + 1-acylglycerol-3-phosphate O-acyltransferase ABHD5 (Homo sapiens) (UniProt Q00G26+Q8WTS1)
# Assay: ABHD5-PLIN5 interaction inhibitors, pilot screen, cell lysate, split luciferase complementation, luminescence, NIH validation set (AID 493035);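 note: 0% = DMSO only wells while the 100% control is not stated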
# Conditions: split G. princeps luciferase complementation, lysates, 4 h, at 7.9 µM, active compounds read high
# Perilipin-5 (Homo sapiens) + 1-acylglycerol-3-phosphate O-acyltransferase ABHD5 (Homo sapiens), sequence (Q00G26 whole entry, looked up): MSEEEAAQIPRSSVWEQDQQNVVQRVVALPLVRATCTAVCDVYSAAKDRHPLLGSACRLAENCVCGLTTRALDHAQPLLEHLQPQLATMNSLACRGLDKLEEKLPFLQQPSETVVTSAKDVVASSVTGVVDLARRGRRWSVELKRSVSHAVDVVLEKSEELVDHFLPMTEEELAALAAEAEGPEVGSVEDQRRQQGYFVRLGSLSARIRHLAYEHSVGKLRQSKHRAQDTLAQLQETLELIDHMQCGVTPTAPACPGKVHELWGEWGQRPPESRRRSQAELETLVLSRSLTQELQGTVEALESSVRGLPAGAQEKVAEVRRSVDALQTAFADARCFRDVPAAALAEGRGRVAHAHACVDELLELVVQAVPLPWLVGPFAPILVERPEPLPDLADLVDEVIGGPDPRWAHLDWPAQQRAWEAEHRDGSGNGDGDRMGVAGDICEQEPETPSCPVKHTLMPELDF
# Perilipin-5 (Homo sapiens) + 1-acylglycerol-3-phosphate O-acyltransferase ABHD5 (Homo sapiens), sequence (Q8WTS1 whole entry, looked up): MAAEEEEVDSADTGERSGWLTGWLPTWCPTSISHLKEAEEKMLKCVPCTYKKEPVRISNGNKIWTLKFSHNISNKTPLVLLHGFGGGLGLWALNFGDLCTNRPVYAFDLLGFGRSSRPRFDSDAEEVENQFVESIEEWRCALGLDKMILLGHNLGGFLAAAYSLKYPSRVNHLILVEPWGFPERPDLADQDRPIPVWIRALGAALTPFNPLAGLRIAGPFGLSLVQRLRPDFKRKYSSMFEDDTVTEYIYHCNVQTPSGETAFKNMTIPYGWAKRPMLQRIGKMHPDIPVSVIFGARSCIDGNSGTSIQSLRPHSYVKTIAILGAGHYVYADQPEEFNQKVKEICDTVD
row,Compound,inhibition
1,COc1cc(/C=C2\C(=O)NC(=O)N(c3ccccc3)C2=O)c([N+](=O)[O-])cc1OC,63.5% (active)
2,C[N+]1(C)C2CCC1CC(OC(=O)C(CO)c1ccccc1)C2 (stereo not given),-3.97% (inactive)
3,CCOc1ccc(N2C(=O)NC(=O)/C(=C\c3cc(OC)c(OC)cc3[N+](=O)[O-])C2=O)cc1,66.2% (active)
4,COP(=S)(OC)SCN1C(=O)c2ccccc2C1=O,93.3% (active)
5,C[C@H]1CCCC(=O)CCCCCc2cc(O)cc(O)c2C(=O)O1,6.49% (inactive)
6,CC(Cc1ccccc1)NCC(=O)Nc1cc(N(C)C)nc2ccccc12 (stereo not given),2.7% (inactive)
7,S=C1NCCN1,-0.74% (inactive)
8,CCOC(=O)c1cc2c(cn1)[nH]c1ccccc12,-11.3% (inactive)
9,COc1ccc(OC)c([C@@H](O)[C@H](C)NC(C)(C)C)c1,2.3% (inactive)
10,C[C@H]1CCC/C=C/C2C[C@H](O)CC2[C@H](O)/C=C/C(=O)O1 (stereo not given in full),-14.2% (inactive)
11,Cc1ccsc1C(=O)C1CCCN(Cc2cc3ccccc3o2)C1 (stereo not given),-2.51% (inactive)
12,COc1ccccc1CN1CCCCC1c1cccnc1 (stereo not given),-4.35% (inactive)
13,Clc1ccc(COC(Cn2ccnc2)c2ccc(Cl)cc2Cl)c(Cl)c1 (stereo not given),4.9% (inactive)
14,COc1ccc2c(c1)CC1(CN2C)C(=O)NC(=O)N(CCc2ccccc2)C1=O (stereo not given),3.64% (inactive)
15,CC[C@]12C=CCN3CCC4(c5cc(Br)c(OC)cc5N(C)C4[C@@](O)(C(=O)OC)[C@@H]1OC(C)=O)C32 (stereo not given in full),-5.38% (inactive)
16,CCN(CC)CCOC(=O)C(O)(c1ccccc1)c1ccccc1,0.42% (inactive)
17,Cc1ccc(-n2c(C)cc(/C=C3/C(=O)NC(=O)N(C)C3=O)c2C)cc1,33.2% (inactive)
18,O=C1C=Cc2ccccc2C1=O,59.1% (active)

row,Compound,inhibition
1,CC12CN3CC(c4ccccc4)(CN(C1)C31CCCCC1)C2=O,-2.32% (inactive)
2,O=c1c2ccccc2[se]n1-c1ccccc1,95.1% (active)
3,CC[C@@H](CO)NC(=O)[C@@H]1C=C2c3cccc4c3c(cn4C)C[C@H]2N(C)C1,1.19% (inactive)
4,O=C1C(=O)c2ccccc2-c2ccccc21,69.8% (active)
5,C[N+](C)(C)Cc1ccccc1,-2.04% (inactive)
6,CC12CN3CC(C)(CN(C1)C31CCOCC1)C2=O,-15.3% (inactive)
7,CCN1CC2(COC(=O)c3ccccc3N)CCC(OC)C34C5CC6C(OC)CC(O)(C5C6OC)C(O)(C(OC)C23)C14 (stereo not given),0.04% (inactive)
8,Cc1cc2c(C(C)C)c(O)c(O)c(C=O)c2c(O)c1-c1c(C)cc2c(C(C)C)c(O)c(O)c(C=O)c2c1O,50.7% (active)
9,O=c1c2ccccc2nc(/C=C/c2ccc3c(c2)OCO3)n1-c1ccccc1,2.37% (inactive)
10,NCC1(c2ccc3c(c2)OCCO3)CCCC1,-7.35% (inactive)
11,C[C@]12CC[C@@H](O)C[C@@H]1CC[C@@H]1[C@@H]2CC[C@]2(C)C(=O)CC[C@@H]12,-8.46% (inactive)
12,Cc1ccc(/C=C2/C(=O)NC(=O)N(C)C2=O)cc1,7.85% (inactive)
13,Cc1nc2ccccc2c(=O)n1-c1ccc(C(=O)O)cc1,7.89% (inactive)
14,CCOC(=O)C(C)Oc1cc(C)cc2oc(=O)c3c(c12)CCCC3 (stereo not given),6.91% (inactive)
15,C[C@]12CC[C@@H](O)C[C@@H]1CC[C@@H]1[C@@H]2CC[C@]2(C)[C@@H](O)CC[C@@H]12,-3.26% (inactive)
16,COc1ccc(-c2nc3ccccc3c(=O)o2)cc1,-1.16% (inactive)
17,CC12CCC3C(CC=C4CC(O)CCC43C)C1C/C(=C\c1cccc(F)c1)C2=O (stereo not given),-0.83% (inactive)
